TRPM1 prom inh: reduces MITF-dependent TRPM1 promoter luciferase signal | SK-MEL-5 TRPM1 promoter luciferase, 24 h | 330,000 tested, 0.83% active | inhibition, % at 12.5 µM;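 active = mean inhibition across replicates of 60% or more, whatever share of single replicates reaches that level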
LGR2 antag: blocks bursicon-induced cAMP signaling via Drosophila LGR2; HEK293 LGR2, CRE-luciferase, bursicon-stimulated, 4 h; inhibition, % at 9.99 µM; 380,000 tested, 0.35% active;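 active = drop in luminescence signal, shown as inhibition above about 50% in the replicate tests, limit read from the data, passing the limit was not always enough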;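 also: agonist challenge used bursicon conditioned medium at about half maximal strength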
LMP1 NFkB inh: reduces LMP1-driven NF-kappaB luciferase signal; LMP1-induced NF-kappaB luciferase reporter cells, luminescence; inhibition, % at 12.5 µM; 350,000 tested, 0.69% active; in the data active = inhibition above about 41%;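 also: 0% = neutral control wells and 100% = reference inhibitor control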
PGC1a acetyl inh: modulators of PGC1a acetylation. U2OS PGC1a acetylation, AlphaScreen anti-acetyl-lysine; with virally co-expressed GCN5 acetyltransferase. inhibition, % at 15.6 µM. 350,000 tested, 0.17% active. AID 651687;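 active = every replicate shows inhibition of at least 40%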;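 also: 0% = neutral control wells and 100% = positive control wells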
PAX8 inh HTS: inhibitors of PAX8 transcriptional activity in RMG-I cells | RMG-I TPO-luciferase reporter, SteadyGlo, 24 h | 360,000 tested, 1.2% active | inhibition, % at 12.6 µM | AID 652154;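 active = mean replicate inhibition at least 60% with every replicate also reaching 60%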;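 also: luciferase light reporting Pax8 driven TPO promoter activity; plate controls were median of neutral control wells for no effect and mitoxantrone controls for full effect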
EWS-Fli inh: blocks EWS/Fli oncoprotein-driven transcription; A673 NR0B1-luciferase reporter, viability-normalised; inhibition, % at 12.6 µM; 350,000 tested, 0.67% active; AID 651661;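 active = mean inhibition of at least 50% after viability correction, with every replicate also passing that limit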;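 also: firefly luciferase signal divided by Alamar Blue viability fluorescence both relative to DMSO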
An asterisk follows results filed as active; ? = inconclusive; / = no result given; ! = repeats disagree. The list is not random: actives were taken first. Their share in the collection is about 2.2%.

SMILES	TRPM1 prom inh	LGR2 antag	LMP1 NFkB inh	PGC1a acetyl inh	PAX8 inh HTS	EWS-Fli inh
NCC[C@H]1CC[C@@H](NC(=O)CCN2CCCCC2)[C@H](CO)O1	/	-28	/	2	-8	-6
COc1ccc(-c2cnc3c(c2)C(=O)N([C@H](C)CO)C[C@H](C)[C@@H](CN(C)C(=O)C2CC2)O3)cc1	/	-9	/	111*	/	-3
COC(=O)C[C@@H]1CC[C@@H]2[C@@H](COc3ccc(NC(=O)c4ccccc4)cc3C(=O)N2C)O1	/	11	/	4	0	19
CCCCC(=O)NC(c1ccc(N(CC)CC)cc1)c1ccc2cccnc2c1O (configuration not stated)	58	/	82*	/	93*	49
O=c1c2sccc2nc(SCc2ccc([N+](=O)[O-])cc2)n1Cc1ccccn1	-22	-7	-15	/	69*	-4
Clc1ccccc1OCc1nc(-c2ccccn2)no1	-23	/	-6	4	-111	/
O=C(Nc1ccccc1N1CCCC1)c1ccc([N+](=O)[O-])o1	54	12	-13	-3	77*	28
COC(=O)c1ccsc1NC(=O)CCS(=O)(=O)c1ccccc1	4	6	-7	/	84*	/
CN(C)c1ccc(-c2nc3ccccc3n2C)cc1	23	74*	50*	-17	/	/
Cc1ccccc1OCC(=O)N/N=C/c1ccc([N+](=O)[O-])o1	79*	-8	-26	/	18	3
Cc1ccc(-c2cnc3c(c2)C(=O)N([C@H](C)CO)C[C@H](C)[C@H](CN(C)Cc2ccccc2C(=O)O)O3)cc1	/	5	/	-6	/	-10
C[C@H](CO)N1C[C@H](C)[C@@H](CN(C)Cc2ccc(Cl)c(Cl)c2)Oc2ccc(NC(=O)CCCCCC(=O)Nc3ccccc3N)cc2CC1=O	/	-1	/	-4	29	?
CC(=O)c1cccc(-n2nnnc2SCC(=O)NNC(=O)C(C)C)c1	-3	12	-10	85*	-2	-2
O=C(C[C@@H]1CC[C@@H]2[C@H](COC[C@@H](O)CN2Cc2ccc(Oc3ccccc3)cc2)O1)N1CCOCC1	/	1	/	0	0	3
COc1ccc2nc3cc(Cl)ccc3c(Nc3cc(CN4CCCC4)c(O)c(CN4CCCC4)c3)c2n1	/	/	/	72*	19	43
C=CC[C@]1(C(=O)NCc2ccccc2)COC(c2ccc(OCCCO)cc2)=N1	/	/	/	-12	-2	15
COc1ccc(O)c(C(=O)c2cnn(-c3ccccc3)c2)c1	-20	-45	-22	9	-39	-68
COc1ccc(S(=O)(=O)Nc2ccc3c(c2)C(=O)N([C@H](C)CO)C[C@H](C)[C@H](CN(C)Cc2ccc(C(F)(F)F)cc2)OCCCC[C@H](C)O3)cc1	/	9	/	2	108*	19
NC1=NC(=O)/C(=C/c2ccc(Br)cc2)S1	1	-4	74*	18	-1	-23
Cc1noc(C)c1S(=O)(=O)Nc1ccc2c(c1)C(=O)N([C@@H](C)CO)C[C@@H](C)[C@@H](CN(C)C(=O)Nc1ccc(C(F)(F)F)cc1)OCCCC[C@@H](C)O2	/	-4	/	-6	26	6
C[C@@H]1CN([C@@H](C)CO)S(=O)(=O)c2ccc(-c3ccccc3)cc2O[C@H]1CN(C)Cc1cccnc1	/	0	/	5	?	67*
FC(F)Oc1ccc(NC(=S)NNc2ccnc3cc(Cl)ccc23)cc1	69*	3	9	/	37	13
Cc1cccc(-c2ccc([C@@H]3[C@@H](CO)N4CCCCN(Cc5cncnc5)C[C@H]34)cc2)c1	/	-12	/	5	-19	-25
COc1ccc(NC(=O)Nc2ccc3c(c2)C(=O)N([C@@H](C)CO)C[C@@H](C)[C@@H](CN(C)CC2CC2)OCCCC[C@@H](C)O3)cc1	/	13	/	-2	3	/

Bioassay records: PubChem BioAssay, Broad Institute
